Bioassay records (PubChem BioAssay)
TMEM16A inh: blocks the mouse calcium-activated chloride channel TMEM16A. HEK293 TMEM16A/YFP iodide influx fluorescence, ionomycin. normalized B-score (activity score, 25-100; higher = stronger inhibition) at 10 µM. 310,000 compounds, 1.2% hits. AID 588511;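 active means ratio plate-corrected score three or more library SD toward inhibition, starting fluorescence score within five deviations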;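 further: score derived from kinetic fluorescence span divided by baseline fluorescence per well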
Target sequence (Q8BHY3 whole entry, looked up): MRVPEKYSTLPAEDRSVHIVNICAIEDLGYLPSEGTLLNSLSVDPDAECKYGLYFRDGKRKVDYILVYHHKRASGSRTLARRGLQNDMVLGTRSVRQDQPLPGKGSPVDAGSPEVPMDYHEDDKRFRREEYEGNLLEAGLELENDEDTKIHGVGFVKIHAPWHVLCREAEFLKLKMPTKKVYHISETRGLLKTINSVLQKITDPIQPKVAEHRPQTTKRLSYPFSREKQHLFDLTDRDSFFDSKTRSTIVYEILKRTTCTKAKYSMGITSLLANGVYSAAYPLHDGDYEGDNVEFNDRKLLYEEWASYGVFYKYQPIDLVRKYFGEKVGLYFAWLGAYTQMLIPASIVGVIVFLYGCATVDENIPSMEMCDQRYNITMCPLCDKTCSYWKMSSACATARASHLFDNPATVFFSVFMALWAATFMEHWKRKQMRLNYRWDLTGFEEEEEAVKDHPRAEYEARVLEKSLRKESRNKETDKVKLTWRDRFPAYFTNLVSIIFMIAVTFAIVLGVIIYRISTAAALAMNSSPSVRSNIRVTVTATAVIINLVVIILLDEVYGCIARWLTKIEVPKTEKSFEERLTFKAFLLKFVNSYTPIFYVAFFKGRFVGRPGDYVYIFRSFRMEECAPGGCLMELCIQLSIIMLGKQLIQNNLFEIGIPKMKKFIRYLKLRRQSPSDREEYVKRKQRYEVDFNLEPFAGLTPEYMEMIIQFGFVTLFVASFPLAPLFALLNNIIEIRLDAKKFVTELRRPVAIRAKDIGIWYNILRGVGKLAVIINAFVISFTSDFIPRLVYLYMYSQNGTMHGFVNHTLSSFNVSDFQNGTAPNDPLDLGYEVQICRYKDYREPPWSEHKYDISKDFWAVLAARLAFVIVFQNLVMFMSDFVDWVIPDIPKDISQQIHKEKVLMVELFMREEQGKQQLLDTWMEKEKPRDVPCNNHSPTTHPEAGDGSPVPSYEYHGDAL
TMEM16A act: activators or potentiators of mouse TMEM16A chloride channel. Q8BHY3. HEK293 TMEM16A/YFP-H148Q/I152L, iodide quench fluorescence; active compounds read low. B-score at 10 µM. 340,000 compounds, 0.3% hits. AID 623877;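 active means fluorescence-ratio B-score plate-corrected deviation score at least 3 library SD below zero, with starting fluorescence score within 5 deviations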;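 further: channel opened by trigger with iodide after compound preincubation; score built on the fluorescence ratio of max minus min over baseline; more negative score means more quench and so TMEM16A activation or potentiation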
MEKK2mut PB1 HTS: signal of MEK5 binding to mutant human MEKK2 PB1 domain; 290,000 compounds, 0.35% hits; bead flow cytometry, Alexa488-MEK5 binding to MEKK2 mutant; percent response, % at 10 µM; in the data active means percent response above about 24%, passing the limit was not always enough
NTR1 agonist: activates human neurotensin receptor 1; P30989; NTR1-U2OS beta-arrestin-GFP spot imaging, agonist mode; activation, % at 20 µM; 330,000 compounds, 0.17% hits; AID 493036;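 active means activation at or above 40% of the spot to cytoplasm intensity ratio, with at least 20 cells analyzed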;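 further: 0% = DMSO without peptide and 100% = 100 nM NTR1 peptide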
MEKK2 WT-MEK5: raises or lowers MEK5 binding to wildtype human MEKK2 PB1 domain; Q9Y2U5; 290,000 compounds, 1.1% hits; AID 1531; binding response (% of control), % at 10 µM; bead flow cytometry, Alexa488-MEK5 binding to MEKK2 WT; actives lie on both sides; in the data active means binding response below about 67% or above about 130%
MEKK3 PB1 HTS: raises or lowers MEK5 binding to the human MEKK3 PB1 domain. AID 1529. binding response (% of control), % at 10 µM. bead-based flow cytometry, Alexa488-MEK5 binding to MEKK3; actives lie on both sides; 0 = blocked by unlabeled MEK5, 100 = vehicle. 290,000 compounds, 1.4% hits;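 active means binding response more than 3 SD above or below the average of its plate-row segment, actives on both sides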;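 further: Alexa488 bead fluorescence after subtracting the streptavidin-only scavenger bead signal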
TMEM16A reconf: TMEM16A (mouse) chloride channel inhibition, re-confirmation | shares compounds with TMEM16A inh | HEK293 TMEM16A/YFP-H148Q, iodide quench fluorescence; ionomycin added to raise cell calcium | inhibition, % at 10 µM | 2,300 compounds, 39% hits | AID 652189;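 active means mean duplicate percent inhibition, scaled so buffer wells are 0 and the reference blocker 100, over three buffer SD above buffer mean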
TMEM16A Ca cntr: calcium mobilization counter-screen hit for TMEM16A inhibitor series | AID 652231 | 2,300 compounds, 2% hits | calcium response (% of ionomycin), % at 10 µM | shares compounds with TMEM16A inh | TMEM16A/YFP HEK293, Fluo4 calcium mobilization;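 active means duplicate-averaged calcium signal over 20% of the ionomycin maximum, relative to buffer baseline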;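 further: each well's signal is peak minus trough fluorescence divided by its pre-addition baseline; 0% = buffer wells and 100% = ionomycin wells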
YFP-HEK293 quench: acts in parental YFP-HEK293 cells lacking TMEM16A, counter-screen; shares compounds with TMEM16A inh; iodide YFP quench, ionomycin; YFP ratio F(max-min)/F0 at 10 µM; 2,300 tested, under 10 active;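 active means yellow fluorescent protein signal ratio exceeding the buffer control mean by over 5 SD of those controls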;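 further: ratio is mean of duplicate wells from kinetic YFP trace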
ClC-1 rat inh: blocks the rat ClC-1 voltage-dependent chloride channel; ratio percent, % at 10 µM; CHO ClC-1-YFP, iodide influx fluorescence quench; iodide control reads 0, buffer control 100; shares compounds with TMEM16A inh; AID 652236; 2,300 tested, under 10 active;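 active means duplicate-mean ratio percent above the mean of iodide-only control wells, which defines zero, plus 5 of their SD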;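 further: higher percent means stronger block of ClC-1 iodide influx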
* = called active by the depositor; i = inactive; x = no result shown. Rows were chosen to be rich in hits. Some 3.4% of all compounds tested hit in one or more screens of this group.

SMILES	TMEM16A inh	TMEM16A act	MEKK2mut PB1 HTS	NTR1 agonist	MEKK2 WT-MEK5	MEKK3 PB1 HTS	TMEM16A reconf	TMEM16A Ca cntr	YFP-HEK293 quench	ClC-1 rat inh
CNC(=S)N1N=C(c2ccc(OC)cc2)CC1c1ccccc1Cl (stereo unspecified)	25*	i	-2	2	99	105	45%*	i	-0.9	-6
O=C(Nc1ccccc1)c1ccc(S(=O)(=O)N2CCCCC2)cc1	i	i	0	0	102	100	x	x	x	x
CN(C)S(=O)(=O)c1cccc(COC(=O)c2cccnc2Cl)c1	25*	i	8	1	110	103	i	i	-0.93	-10
COc1ccc(C2C(C(=O)N3CCN(c4ccccc4)CC3)c3ccccc3C(=O)N2C)cc1OC (stereo unspecified)	100*	i	4	1	105	118	i	i	-1.1	-30
CCC(C)(C)C(=O)Nc1ncc(S(=O)(=O)c2ccc([N+](=O)[O-])cc2)s1	25*	i	7	17	112	105	28%*	i	-1.2	-10
COc1ccc(CN2CCNC(=O)C2CC(=O)N(C)CC2CCOCC2)cc1OC (stereo unspecified)	i	i	0	1	97	100	x	x	x	x
Cc1ccnc(Nc2nc(-c3ccc(O)c(O)c3)cs2)c1	25*	i	4	14	106	110	i	i	-0.94	-4
Cc1ccc(S(=O)(=O)N(C)C)cc1-n1c(SCC(=O)N(C)C)nc2ccccc2c1=O	i	i	-3	0	94	95	x	x	x	x
Cc1ccc(NC(=O)C(C)Sc2n[nH]c(CNc3ccccc3)n2)cc1 (stereo unspecified)	i	i	1	0	93	94	x	x	x	x
CCC(=O)Nc1nc(C)c(-c2csc(Nc3ccc(S(=O)(=O)Nc4cc(C)on4)cc3)n2)s1	x	x	-1	x	91	94	x	x	x	x
C#CCn1cnc2c(oc3ccccc32)c1=O	i	i	-6	0	97	97	x	x	x	x
Cc1cc(C(=O)N2CCN(C(=O)C3CCCO3)CC2)no1 (stereo unspecified)	100*	i	1	2	100	97	20%*	i	-0.96	-6
O=C(Nc1ccc(NC(=O)c2cccc([N+](=O)[O-])c2)cc1)c1cccc([N+](=O)[O-])c1	i	i	4	1	109	106	x	x	x	x
O=C(COC(=O)C1CCN(S(=O)(=O)c2cccs2)CC1)Nc1ccc(F)cc1Cl	x	i	x	2	x	x	x	x	x	x
CCN1CCc2c(sc(NC(=S)NC(=O)c3ccc(Cl)cc3)c2C(N)=O)C1	i	i	0	-2	92	98	x	x	x	x
O=C(Nc1cccc(Cl)c1)N1CCN(Cc2ccccc2)CC1	100*	i	2	2	105	101	i	i	-1.1	-8
O=C(NNC(=O)c1cccc2ccccc12)c1ccccc1O	i	i	0	0	101	100	x	x	x	x
COc1cc(OC)cc(C(=O)N[C@H](C(=O)Nc2c(C)n(C)n(-c3ccccc3)c2=O)C(C)C)c1	x	i	x	-2	x	x	x	x	x	x
Cc1nnc(SCC(=O)c2cc(C)n(-c3ccc4c(c3)OCO4)c2C)s1	25*	-6.1*	0	1	103	110	i	21%*	-1.1	-11
CCOc1ccc(S(=O)(=O)N2c3ccccc3CC2C)cc1 (stereo unspecified)	100*	i	0	5	106	106	i	i	-1.1	-8
CC(=O)Nc1ccc(OC(F)(F)C(F)C(F)(F)F)c(NC(C)=O)c1 (stereo unspecified)	100*	i	-3	0	102	103	i	i	-1.2	-6
Cc1cc(C(=O)NC2CCC(O)CC2)c(C)o1 (stereo unspecified)	x	i	x	3	x	x	x	x	x	x
Cc1nc(C)c(-c2ccc(SCC(=O)Nc3ccc(F)cc3F)nn2)s1	25*	i	2	-1	97	98	i	i	-1.1	-2
OCC[C@@H]1C[C@H](O)[C@@H](O)[C@]2(CCCCO2)O1	i	i	-3	2	97	90	x	x	x	x
Cc1cc(C)nc(Sc2ccc(C=O)cc2[N+](=O)[O-])n1	i	i	-1	3	103	101	x	x	x	x
SMILES	TMEM16A inh	TMEM16A act	MEKK2mut PB1 HTS	NTR1 agonist	MEKK2 WT-MEK5	MEKK3 PB1 HTS	TMEM16A reconf	TMEM16A Ca cntr	YFP-HEK293 quench	ClC-1 rat inh
Cc1ccccc1-c1cc(C(=O)Nc2sc(C(=O)OC(C)C)c(C)c2C#N)c2ccccc2n1	25*	i	-17	23	65	72	68%*	i	-1.2	-20
COc1ccc(OC)c2sc(N(CCN(C)C)C(=O)c3ccc4ccccc4c3)nc12	i	i	11	0	134	105	x	x	x	x
CCOC(=O)/C=c1\s/c(=C\c2ccccc2C)c(=O)n1CC(=O)NCc1ccc2c(c1)OCO2	i	i	19	11	109	99	x	x	x	x
C=CCOC(=O)C1=C(C)NC(C)=C(C(=O)OCC=C)C1c1ccco1	i	i	-1	1	99	101	i	i	-0.96	-4
CC(=O)NCCC(Cc1ccccc1)c1ccco1 (stereo unspecified)	100*	i	3	1	106	104	i	i	-0.87	-10
COC(=O)C1=CN(Cc2ccccc2)C=C(C(=O)OC)C1c1cc(F)ccc1F	i	i	4	2	102	106	i	i	-1.1	-6
Cc1nc(SCc2ccc(Cl)c(Cl)c2)ncc1C(=O)O	25*	i	-3	0	99	108	22%*	i	-0.73	-5
CCOC(=O)/C=c1\s/c(=C\c2ccc3cc(OC)ccc3c2)c(=O)n1CC(=O)NCc1ccc2c(c1)OCO2	i	i	8	12	105	101	31%*	i	-0.98	17
COc1ccc(CCn2c(=S)[nH]c3cc(C(=O)NCc4ccco4)ccc3c2=O)cc1OC	25*	i	x	18	x	x	i	i	-0.91	-24
NS(=O)(=O)c1ccc(NCc2ccccc2OCc2ccc(F)cc2)cc1	100*	i	5	1	104	107	i	i	-0.93	-2
